Target: T1, ETS1 (UniProt P14921)
T1 sequence: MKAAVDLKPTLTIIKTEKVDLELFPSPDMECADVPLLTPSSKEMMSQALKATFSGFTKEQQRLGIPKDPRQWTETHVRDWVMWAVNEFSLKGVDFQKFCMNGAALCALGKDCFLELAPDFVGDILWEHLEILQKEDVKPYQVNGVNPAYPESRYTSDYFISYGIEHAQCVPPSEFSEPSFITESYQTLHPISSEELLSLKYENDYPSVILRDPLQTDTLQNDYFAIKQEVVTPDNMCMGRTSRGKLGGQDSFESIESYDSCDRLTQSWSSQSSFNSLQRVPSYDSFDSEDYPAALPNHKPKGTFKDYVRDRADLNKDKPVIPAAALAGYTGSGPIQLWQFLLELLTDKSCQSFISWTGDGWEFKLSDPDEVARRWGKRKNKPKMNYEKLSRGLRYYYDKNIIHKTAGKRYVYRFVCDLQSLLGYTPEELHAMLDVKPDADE
Assay: ETS1 binding intensity (PBM fluorescence), ETS1 alone (arbitrary fluorescence units); higher = stronger binding
Conditions: ETS1 concentration 1 nM; RUNX1 concentration 0 nM

| Sequence | ETS1 binding intensity |
| --- | --- |
| CCGGGCCTCCAGACGGAACTGTGGGCGAGGGGAGGG | 470 |
| ACACCGCTCAGGAAGACAAAGCCACACCTCACACCA | 443 |
| AAGCTTCCTGGCCCTTTAAAAATGGCGGTTCCGCAC | 519 |
| TGTGCTTTGTAGTGAGGATGTGGGTGCCTGCCTCAC | 797 |
| GCTTAGGCTCTTTCCTGTGTGGTGAGCACTAACCTC | 488 |
| GCAGCCAGGGTAGGAAGTGGTAAGACCTCCCTGTGA | 893 |
| ACAGGAAACTAAAATAAGAACAGAAAACCAAGACAG | 865 |
| GCAAACGGAAGAGAGGAACGAAGGCCGCAGAGCTTG | 486 |
| TAAACCCTGCTTCCTGTCCCTGCGCCCCACAAGGAG | 1290 |
| AATTGTCAATGGCAGGAAGCCACCACATGAAGAGAT | 1290 |
| CCGCCTCCGGAAGAATTCTCTGCGGGCATGTTGCTG | 736 |
| CTCAGAGGCACCAAGGGAAGTGGTTAAAACAGAAAG | 677 |
| CCTCCTCTTCCTCCCCACTCTGCACATGCGGCTGGG | 520 |
| GGCTTGCCAAGAGGAAATTTGAAGCCACAATAACAT | 808 |
| CCACGCCCCCTCCTTCCGCTGCGGGAGATAGCCACT | 787 |
| CATGAGAAACATCCTGCCCAACCACCTGACTACAAG | 492 |
| AGCCGGAGGCGGAAGGAGCAGCGCTACCGCAGCGTC | 639 |
| ACCTTCCTTCCTGCCTCCCTTGTGGCTCCAGTCCAC | 552 |
| CGGGCCCGACGGAAACCATGTTTGTGGCTCGCAGCA | 744 |
| CAGATTCGTGTTTCCGTGCCCGCAGCTCCGTCAGCT | 467 |

| Sequence | ETS1 binding intensity |
| --- | --- |
| TGAGGCTCAGAGGAAGTGACTGGCCCGCAGGGTCAC | 1050 |
| CTCCCCCCACGACTTCCCTCTGTGGCCCCGGGCCGC | 677 |
| GGAGCAACCGGCCGGATACCGCCACAGCCCTGGCAG | 1720 |
| CCCTTTTCCTTCCGGCCTGTGCGGCTTATAAGATCT | 736 |
| GCGCGCTTCCGCCTTCATGCTAGCAACGCCCGCAGT | 566 |
| AAGCTGAAAAGGGGATGTGGTTGCCTGCCTGTGGGA | 534 |
| ATGACTTCGAGGAAGTCTTCAGAAACCACAGGCTGA | 405 |
| TTCTGGACATGCTTCCTGTGGCTTCTCTCCTGCGCT | 845 |
| ATTGTAAATTTCCTTTAAACGTCCCCACCGCGCTCC | 463 |
| CACCTGCCTTGCTTCCTGCGGTGCAACCGGCGGGAG | 499 |
| CGCCCTCCGGAAGAGAGGGCGGACCGCGGCCGCGCA | 570 |
| ACTTCCAGGAAGCCCCATAGTCCAGAAACCCACACA | 493 |
| CAGATTTCCGGCTTCTGAGGAGCTGCCCTACCACAG | 530 |
| TGGGACGAGTGGGCGGAAACAGCCGCAGGTCTCTCT | 1990 |
| GCAGTCGCTAAGGGCGGAAACCACTGTTTGGGAGCT | 2110 |
| AGCAGATTTGCTGCAGGAAACCACCGAGTCTCACGG | 1130 |
| AGCGGGAGGAAGTGCTGCAGTAGCCACAGCAGCCTG | 534 |
| AGAGGAAGTAAATTCTAACAGTGGAAACCACAGATT | 647 |
| CCATTCCCGGGCTTCCGCGGTGTCCCCACCCCCTAA | 673 |
| TAAATAGGAAGTCAGAGTTTACTGCCGAACCCACAG | 616 |

Target: T1, ETS1
Assay: ETS1 binding intensity (PBM fluorescence) in presence of RUNX1, normalised to ETS1-only experiment (arbitrary fluorescence units); higher = stronger binding
Conditions: ETS1 concentration 1 nM; RUNX1 concentration 25 nM

| Sequence | ETS1 binding intensity |
| --- | --- |
| CCGGGCCTCCAGACGGAACTGTGGGCGAGGGGAGGG | 404 |
| ACACCGCTCAGGAAGACAAAGCCACACCTCACACCA | 358 |
| AAGCTTCCTGGCCCTTTAAAAATGGCGGTTCCGCAC | 714 |
| TGTGCTTTGTAGTGAGGATGTGGGTGCCTGCCTCAC | 1010 |
| GCTTAGGCTCTTTCCTGTGTGGTGAGCACTAACCTC | 324 |
| GCAGCCAGGGTAGGAAGTGGTAAGACCTCCCTGTGA | 1230 |
| ACAGGAAACTAAAATAAGAACAGAAAACCAAGACAG | 852 |
| GCAAACGGAAGAGAGGAACGAAGGCCGCAGAGCTTG | 481 |
| TAAACCCTGCTTCCTGTCCCTGCGCCCCACAAGGAG | 1150 |
| AATTGTCAATGGCAGGAAGCCACCACATGAAGAGAT | 1650 |
| CCGCCTCCGGAAGAATTCTCTGCGGGCATGTTGCTG | 775 |
| CTCAGAGGCACCAAGGGAAGTGGTTAAAACAGAAAG | 1790 |
| CCTCCTCTTCCTCCCCACTCTGCACATGCGGCTGGG | 344 |
| GGCTTGCCAAGAGGAAATTTGAAGCCACAATAACAT | 951 |
| CCACGCCCCCTCCTTCCGCTGCGGGAGATAGCCACT | 751 |
| CATGAGAAACATCCTGCCCAACCACCTGACTACAAG | 511 |
| AGCCGGAGGCGGAAGGAGCAGCGCTACCGCAGCGTC | 1130 |
| ACCTTCCTTCCTGCCTCCCTTGTGGCTCCAGTCCAC | 312 |
| CGGGCCCGACGGAAACCATGTTTGTGGCTCGCAGCA | 699 |
| CAGATTCGTGTTTCCGTGCCCGCAGCTCCGTCAGCT | 362 |

| Sequence | ETS1 binding intensity |
| --- | --- |
| TGAGGCTCAGAGGAAGTGACTGGCCCGCAGGGTCAC | 1550 |
| CTCCCCCCACGACTTCCCTCTGTGGCCCCGGGCCGC | 645 |
| GGAGCAACCGGCCGGATACCGCCACAGCCCTGGCAG | 1400 |
| CCCTTTTCCTTCCGGCCTGTGCGGCTTATAAGATCT | 1090 |
| GCGCGCTTCCGCCTTCATGCTAGCAACGCCCGCAGT | 560 |
| AAGCTGAAAAGGGGATGTGGTTGCCTGCCTGTGGGA | 863 |
| ATGACTTCGAGGAAGTCTTCAGAAACCACAGGCTGA | 1430 |
| TTCTGGACATGCTTCCTGTGGCTTCTCTCCTGCGCT | 598 |
| ATTGTAAATTTCCTTTAAACGTCCCCACCGCGCTCC | 480 |
| CACCTGCCTTGCTTCCTGCGGTGCAACCGGCGGGAG | 585 |
| CGCCCTCCGGAAGAGAGGGCGGACCGCGGCCGCGCA | 636 |
| ACTTCCAGGAAGCCCCATAGTCCAGAAACCCACACA | 402 |
| CAGATTTCCGGCTTCTGAGGAGCTGCCCTACCACAG | 398 |
| TGGGACGAGTGGGCGGAAACAGCCGCAGGTCTCTCT | 2750 |
| GCAGTCGCTAAGGGCGGAAACCACTGTTTGGGAGCT | 3180 |
| AGCAGATTTGCTGCAGGAAACCACCGAGTCTCACGG | 1490 |
| AGCGGGAGGAAGTGCTGCAGTAGCCACAGCAGCCTG | 737 |
| AGAGGAAGTAAATTCTAACAGTGGAAACCACAGATT | 2290 |
| CCATTCCCGGGCTTCCGCGGTGTCCCCACCCCCTAA | 652 |
| TAAATAGGAAGTCAGAGTTTACTGCCGAACCCACAG | 523 |
